From PubChem BioAssay come the findings set out here.

Molecules are shown by their SMILES. Unmarked numbers belong to inactive results. For some of these results: Potency and affinity values are given separately. Active and inactive are the calls of the source. Unless noted, how the calls were made is not given here.

A word on the inhibition: it is the drop in the measured response relative to a control, in per cent.

The target of test [1] is 6-phosphogluconate dehydrogenase, decarboxylating (Homo sapiens) (UniProt P52209). In words: inhibition of human phosphogluconate dehydrogenase – biochemical, recombinant enzyme, NADPH absorbance, primary screen (AID 1159550;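 active means at least 20% inhibition of 6-phosphogluconate dehydrogenase activity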). The settings on record: recombinant 6PGD, NADPH absorbance 341 nm; at 10 µM; stronger effect = higher value.
Chain of 6-phosphogluconate dehydrogenase, decarboxylating (Homo sapiens) (P52209 whole entry, looked up, the tested form may be a part): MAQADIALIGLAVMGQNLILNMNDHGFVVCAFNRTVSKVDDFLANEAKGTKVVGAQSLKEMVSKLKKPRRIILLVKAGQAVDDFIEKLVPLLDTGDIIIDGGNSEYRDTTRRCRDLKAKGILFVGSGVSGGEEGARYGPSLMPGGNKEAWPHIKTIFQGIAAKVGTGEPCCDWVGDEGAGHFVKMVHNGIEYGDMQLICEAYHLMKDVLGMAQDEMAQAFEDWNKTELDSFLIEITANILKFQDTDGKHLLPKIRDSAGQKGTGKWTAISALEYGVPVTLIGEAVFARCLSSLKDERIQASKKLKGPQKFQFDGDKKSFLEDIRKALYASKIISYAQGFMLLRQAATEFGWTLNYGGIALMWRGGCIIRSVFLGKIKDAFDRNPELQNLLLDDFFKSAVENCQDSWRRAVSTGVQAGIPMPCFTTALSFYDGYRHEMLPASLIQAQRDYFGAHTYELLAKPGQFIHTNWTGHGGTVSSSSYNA
The target of test [2] is Mitogen-activated protein kinase 7 (Homo sapiens) (UniProt Q13164). As to the kind of experiment: Gal4-ERK5 driven luciferase induction – cell-based, HTS, primary screen (AID 1508626;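 active means luciferase signal above three times the same-plate solvent-only control wells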;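 further: luciferase driven by Gal4-ERK5 fusion binding five Gal4 sites before minimal TATA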). The following applies: HeLa Gal4-ERK5 transactivation, 18 h, at 5 µM, stronger effect = higher value.
Chain of Mitogen-activated protein kinase 7 (Homo sapiens) (Q13164 whole entry, looked up, the tested form may be a part): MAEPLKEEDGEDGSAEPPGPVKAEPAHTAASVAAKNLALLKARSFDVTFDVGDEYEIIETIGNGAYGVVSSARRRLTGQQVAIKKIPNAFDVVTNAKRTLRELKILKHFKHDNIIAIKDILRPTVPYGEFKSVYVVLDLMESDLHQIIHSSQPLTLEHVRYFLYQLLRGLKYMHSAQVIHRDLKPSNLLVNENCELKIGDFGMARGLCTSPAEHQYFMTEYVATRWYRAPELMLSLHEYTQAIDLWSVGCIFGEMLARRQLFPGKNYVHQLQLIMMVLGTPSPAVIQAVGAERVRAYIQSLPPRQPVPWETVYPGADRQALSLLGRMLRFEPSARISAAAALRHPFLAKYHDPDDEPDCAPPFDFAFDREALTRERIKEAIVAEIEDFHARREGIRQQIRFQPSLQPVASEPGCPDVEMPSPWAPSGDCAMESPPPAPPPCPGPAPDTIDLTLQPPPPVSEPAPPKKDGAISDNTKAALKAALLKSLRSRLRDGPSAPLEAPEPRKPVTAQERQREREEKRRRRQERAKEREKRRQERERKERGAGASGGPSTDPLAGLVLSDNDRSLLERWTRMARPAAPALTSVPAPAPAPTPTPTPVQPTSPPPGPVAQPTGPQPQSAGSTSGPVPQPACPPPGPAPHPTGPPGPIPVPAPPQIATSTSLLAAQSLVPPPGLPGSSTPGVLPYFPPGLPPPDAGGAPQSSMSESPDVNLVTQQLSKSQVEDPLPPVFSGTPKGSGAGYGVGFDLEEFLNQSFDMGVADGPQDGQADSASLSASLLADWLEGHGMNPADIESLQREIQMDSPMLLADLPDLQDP
A short description of test [3]: antimalarial activity against Dd2 strain (AID 2302;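 active means growth inhibition above 50% at the single 2 µM test dose, taken to imply half-maximal potency below 2 µM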;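 further: 0% = DMSO untreated growth and 100% = chloroquine plus artemisinin killed control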). The settings on record: P. falciparum Dd2 in RBCs, LDH growth readout, 72 h; at 2 µM; stronger effect = higher value.
The nature of test [4]: human hepatoma cell viability loss – ATP luminescence, cytotoxicity control for P. falciparum antimalarial project, primary screen (AID 2303;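 active means inhibition above 50%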;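 further: 0% = DMSO wells and 100% = digitonin-killed cells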). The settings on record: HepG2 viability, 24-48 h, at 10 µM, stronger effect = higher value.
Test [5] has as its target L-lactate dehydrogenase (Plasmodium falciparum (isolate CDC / Honduras)) (UniProt Q27743). As to the kind of experiment: PfLDH activity inhibition – cell lysate, 3D7 strain, counter-screen for P. falciparum growth inhibition project (AID 2304).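 Further: 0% = vehicle and 100% = reference inhibitor.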 The following applies: P. falciparum 3D7 crude extract, LDH APAD/NBT absorbance; at 2 µM; stronger effect = higher value. In general terms: The purpose of a counterscreen is to sort out artefacts and off-target activity.

The nature of test [6]: inhibition of 3D7 malaria parasite growth – strain 3D7 (AID 2306).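 Further: 0% = DMSO wells and 100% = chloroquine plus artemisinin control wells.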 The settings on record: P. falciparum 3D7 erythrocytic growth, LDH absorbance, 72 h; at 2 µM; stronger effect = higher value.
Test [7] deals with Calcium-dependent protein kinase 1 (Plasmodium falciparum (isolate 3D7)) (UniProt P62344). As to the kind of experiment: PfCDPK1 kinase inhibitors, biochemical, TCAMS library (AID 1159585; cut-off not given, nearly all actives have IC50 up to about 0.98 µM;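 further: inhibitors leave more ATP so luminescence rises with inhibition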). The following applies: recombinant PfCDPK1, Kinase-Glo ATP depletion luminescence.
Chain of Calcium-dependent protein kinase 1 (Plasmodium falciparum (isolate 3D7)) (P62344 whole entry, looked up): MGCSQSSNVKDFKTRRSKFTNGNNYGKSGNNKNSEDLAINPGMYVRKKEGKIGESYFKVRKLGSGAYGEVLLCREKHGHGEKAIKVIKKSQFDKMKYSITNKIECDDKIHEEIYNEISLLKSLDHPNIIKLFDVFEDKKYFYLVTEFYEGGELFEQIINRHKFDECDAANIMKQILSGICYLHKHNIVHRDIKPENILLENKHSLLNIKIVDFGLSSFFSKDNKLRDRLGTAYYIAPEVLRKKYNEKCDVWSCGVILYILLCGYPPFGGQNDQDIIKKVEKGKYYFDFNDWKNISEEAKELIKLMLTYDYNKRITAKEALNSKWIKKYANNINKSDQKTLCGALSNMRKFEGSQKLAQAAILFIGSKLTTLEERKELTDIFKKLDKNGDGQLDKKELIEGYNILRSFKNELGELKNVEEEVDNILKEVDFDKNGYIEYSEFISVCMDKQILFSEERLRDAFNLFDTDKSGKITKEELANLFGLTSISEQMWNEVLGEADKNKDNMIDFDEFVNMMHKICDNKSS
Test [8] concerns the target Plasmodium falciparum protein kinase 6 (PK6, PF3D7_1337100) (UniProt Q8IDW1). In words: PfPK6 kinase inhibitors, biochemical, TCAMS library (AID 1159586). The following applies: recombinant PfPK6, Kinase-Glo ATP depletion luminescence. Background: In Kinase-Glo more light means more ATP remaining.
The target in test [9] is Protein kinase 7 (PK7), Plasmodium falciparum 3D7 (PF3D7_0213400) (UniProt Q7YTF7). In words: inhibition of Plasmodium PK7 catalytic activity – biochemical, TCAMS antimalarial set, Kinase-Glo luminescence (AID 1159587). The following applies: recombinant PfPK7, Kinase-Glo ATP depletion luminescence.
Chain of Protein kinase 7 (PK7), Plasmodium falciparum 3D7 (PF3D7_0213400) (Q7YTF7 1-343): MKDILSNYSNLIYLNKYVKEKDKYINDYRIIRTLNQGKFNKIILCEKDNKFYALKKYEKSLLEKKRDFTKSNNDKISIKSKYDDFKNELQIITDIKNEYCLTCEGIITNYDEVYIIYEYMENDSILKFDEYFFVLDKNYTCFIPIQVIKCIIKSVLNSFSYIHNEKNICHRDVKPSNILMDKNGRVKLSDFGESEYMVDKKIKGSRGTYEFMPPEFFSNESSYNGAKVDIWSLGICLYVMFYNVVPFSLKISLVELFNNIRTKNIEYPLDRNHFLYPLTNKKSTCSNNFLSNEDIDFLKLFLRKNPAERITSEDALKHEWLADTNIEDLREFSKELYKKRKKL
In test [10] the target is Calcium-dependent protein kinase 4 (Plasmodium falciparum (isolate 3D7)) (UniProt Q8IBS5). In words: PfCDPK4 kinase inhibitors, biochemical, TCAMS library (AID 1159588; cut-off not given, nearly all actives have IC50 up to about 0.91 µM). The settings on record: recombinant PfCDPK4, Kinase-Glo ATP depletion luminescence.
Chain of Calcium-dependent protein kinase 4 (Plasmodium falciparum (isolate 3D7)) (Q8IBS5 whole entry, looked up): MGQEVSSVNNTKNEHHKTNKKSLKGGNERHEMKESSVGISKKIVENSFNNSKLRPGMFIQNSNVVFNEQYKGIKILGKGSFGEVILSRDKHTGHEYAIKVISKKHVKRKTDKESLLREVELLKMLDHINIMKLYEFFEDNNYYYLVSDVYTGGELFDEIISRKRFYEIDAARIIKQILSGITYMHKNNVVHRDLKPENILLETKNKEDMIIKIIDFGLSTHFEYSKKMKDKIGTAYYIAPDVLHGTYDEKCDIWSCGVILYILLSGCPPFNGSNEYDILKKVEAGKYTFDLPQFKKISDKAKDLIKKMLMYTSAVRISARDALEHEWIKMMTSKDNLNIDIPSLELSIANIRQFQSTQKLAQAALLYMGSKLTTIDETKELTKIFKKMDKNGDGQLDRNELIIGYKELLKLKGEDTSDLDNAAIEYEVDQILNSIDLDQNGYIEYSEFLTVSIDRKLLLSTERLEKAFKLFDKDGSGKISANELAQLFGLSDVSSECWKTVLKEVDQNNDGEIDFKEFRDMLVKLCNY

Chain of L-lactate dehydrogenase (Plasmodium falciparum (isolate CDC / Honduras)) (Q27743 whole entry, looked up): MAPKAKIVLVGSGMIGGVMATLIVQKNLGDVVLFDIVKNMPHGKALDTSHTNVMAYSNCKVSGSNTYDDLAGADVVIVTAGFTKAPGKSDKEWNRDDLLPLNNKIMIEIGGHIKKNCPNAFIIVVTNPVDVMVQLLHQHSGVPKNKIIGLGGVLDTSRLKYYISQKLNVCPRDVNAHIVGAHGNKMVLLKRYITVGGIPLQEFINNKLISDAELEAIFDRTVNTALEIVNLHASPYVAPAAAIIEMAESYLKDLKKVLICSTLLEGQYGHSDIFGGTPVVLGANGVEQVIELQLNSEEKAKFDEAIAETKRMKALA
Chain of Plasmodium falciparum protein kinase 6 (PK6, PF3D7_1337100) (Q8IDW1 1-305): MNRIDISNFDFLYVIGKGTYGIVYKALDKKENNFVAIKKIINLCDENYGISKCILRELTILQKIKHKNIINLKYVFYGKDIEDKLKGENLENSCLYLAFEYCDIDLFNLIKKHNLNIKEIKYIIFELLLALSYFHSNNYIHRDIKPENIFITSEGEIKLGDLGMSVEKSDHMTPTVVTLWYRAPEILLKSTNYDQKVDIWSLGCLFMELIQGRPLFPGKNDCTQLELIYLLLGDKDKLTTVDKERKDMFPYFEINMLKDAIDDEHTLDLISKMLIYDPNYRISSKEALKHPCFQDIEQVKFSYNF

In the case of `COC[C@]12CN(C=O)C3[C@@H]4C(OC)C1[C@]3(C1CC3(O)C(OC)C(O)C4(OC(C)=O)C1C3OC(=O)c1ccccc1)[C@@H](OC)C[C@H]2O` (stereo not given in full), the inhibition in test [1] is -2.18%. Further, the luciferase signal in test [2] was 148 AU.

Turning to `CS(=O)(=O)Nc1ccc2[nH]cc(C3CCN(CC4CCC(NC(=O)/C=C/c5ccccc5Cl)CC4)CC3)c2c1` (stereo not given), the growth inhibition was 7% in test [3] and 96% (active) in [6]. For the same compound, the inhibition in [4] was 12%; in [5] it was 2%. Besides, the outcome in test [7], in test [8], in [9] and in test [10] was inactive.
